Measured values published in PubChem BioAssay.
A number with no mark means an inactive call. How the calls were made is not given here.

Target: Pantothenate synthetase (Mycobacterium tuberculosis (strain ATCC 25618 / H37Rv)) (UniProt P9WIL5)
Test: Coupled enzyme confirmation of inhibitors against recombinant Mtb PanC (AID 375);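 further: 0% = full reaction with vehicle and 100% = no enzyme background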
Settings: coupled enzyme assay; at 10 µM, active compounds read high

Chain of Pantothenate synthetase (Mycobacterium tuberculosis (strain ATCC 25618 / H37Rv)) (P9WIL5 whole entry, looked up): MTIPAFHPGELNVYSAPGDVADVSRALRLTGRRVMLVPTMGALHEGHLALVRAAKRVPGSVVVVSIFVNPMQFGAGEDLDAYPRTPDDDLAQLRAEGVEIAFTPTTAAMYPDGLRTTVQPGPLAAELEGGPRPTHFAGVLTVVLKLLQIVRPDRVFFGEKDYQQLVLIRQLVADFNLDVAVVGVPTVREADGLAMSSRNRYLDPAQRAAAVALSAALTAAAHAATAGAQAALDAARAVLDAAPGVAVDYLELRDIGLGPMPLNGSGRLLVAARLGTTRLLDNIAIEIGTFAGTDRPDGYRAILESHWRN

Compound | inhibition [%]
O=C(CN1CCC(O)(c2ccc3c(c2)OCO3)CC1)OC1CCCCC1 | 0
CN(C(=O)c1cc2sccc2n1C)C1CCCCC1 | 6
Clc1cccc(-c2nnc(-c3ccccc3)o2)c1 | 0
COc1ccc2[nH]c(=O)c(CN(Cc3cccs3)Cc3nnnn3C(C)(C)C)cc2c1 | 0
COc1ccccc1C1CC(c2ccc(C)cc2)Nc2ncnn21 (stereo not given) | 3
COc1ccc2c(c1)C(=NO)c1cc(OC)ccc1-2 | 0
O=C(O)c1ccc(C2SCC(=O)N2Cc2ccccc2)cc1 (stereo not given) | 2
CCOC(=O)c1ccc(Oc2nc(NC)nc(OC)n2)cc1 | 0
COc1ccc(-c2nnc(SCC(=O)N3CCOCC3)o2)cc1OC | 0
Cc1occc1C(=O)N1CCN(Cc2ccccc2)CC1 | 0
Cn1cccc1Cc1nnc(SCC(N)=O)n1-c1ccc(F)cc1 | 0
CCOC(=O)N1CCN(C(=O)COc2ccc(Br)cc2Cl)CC1 | 0
Cc1cc2c(cc1C)C(=O)NC(C)(C)C2 | 0
N#CCCCCn1c(-c2cncs2)nc2ccccc21 | 0
c1ccc(CC2CCN(c3nc4ccccc4n4nnnc34)CC2)cc1 | 11
CCOC(=O)c1c(N)nn(C(=O)C(C)C)c1-c1ccccc1 | 0
COc1ccccc1N1CCN(C(=O)CCNS(=O)(=O)c2ccc3c(c2)CCC(=O)N3)CC1 | 0
CO[C@@]1(NC(=O)CSCC#N)C(=O)N2C(C(=O)O)=C(CSc3nnnn3C)CS[C@@H]21 | 0
Cc1cccc(-c2nnn(CC/C(N)=N/O)n2)c1 | 3
CC(C)(C#N)Nn1cnnc1 | 0

Compound | inhibition [%]
Cc1cc(OCC(=O)N2CCCC2)cc(C)c1Cl | 2
C=CCn1c(SCC(=O)NCC2CCCO2)nnc1C1CCCCC1 (stereo not given) | 8
CC1=C(C(=O)NCc2ccco2)C2(CCC(C)CC2)OC1=O (stereo not given) | 4
Cc1ccc(-c2noc(COc3ccccc3C)n2)cc1 | 0
CCS(=O)(=O)N1CCC(C(=O)NC2CCCCC2)CC1 | 0
CCOc1cc(C(=O)Nc2c3c(nn2C(C)(C)C)CS(=O)C3)cc(OCC)c1OCC (stereo not given) | 4
CCN(CC(=O)NC1CCS(=O)(=O)C1)C(=O)C(c1ccccc1)c1ccccc1 (stereo not given) | 1
CCOC(=O)N1CCN(C(=O)CN(C2CCCCC2)S(=O)(=O)c2ccc(F)cc2)CC1 | 0
CCOc1ccc2nc(Nc3nc4c(c(=O)[nH]3)CCC4)nc(C)c2c1 | 0
O=C(NC1CC1)c1ccc(S(=O)(=O)NCC2CCCCC2)cc1 | 0
O=C(CSc1nnc(-c2ccccc2F)o1)OCc1ccccc1 | 0
C=CCc1ccccc1OCCCCN1CCCC1 | 0
CC(C)=CC(=O)N1CCCc2ccccc21 | 13
CCOc1ccc(/C=N/n2cnnc2)cc1 | 3
O=C(Cn1nnc2c(cnn2-c2ccc(F)cc2)c1=O)c1ccccc1F | 1
Oc1ccc(Nc2nc(-c3ccc(O)cc3)cs2)cc1 | 2
CN(CC(O)COc1ccc(OCC(O)CN(C)C2CCCCC2)cc1)C1CCCCC1 (stereo not given) | 4
CCS(=O)(=O)N1CCCC(C(=O)NCCc2ccc(OC)c(OC)c2)C1 (stereo not given) | 4
c1ccc(-c2nc3nonc3c3nc4ccccc4n23)cc1 | 2
COc1cc(NC(=O)C2C3C=CC(C3)C2C(=O)O)c(OC)cc1Cl (stereo not given) | 0
